The panel holds about 79,000 compounds, 15% with a hit somewhere; the sample as a whole holds those more often. Activity calls are given as the source filed them. No stated cut-off is given here; in the data, active means growth inhibition above about 70%; inactive means the rest. *1 amine or outer side, *2 acyl side, *3 side chain or, on linkers, in order; H or OH if unused. Where a SMILES comes first, the peptide text is derived from it. [ ]: non-standard residue; d: D form. X8 = C=CCC(O[*:1])C(=O)[*:2]; NMeV = CN[CH](C(=O)O)C(C)C; NMeA = CN[CH](C)C(=O)O; βAla = NCCC(=O)O
Experiment: NCI Yeast Anticancer Drug Screen. Data for the rad50 strain (AID 155);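 further: 0% = growth of vehicle-only cultures of the same strain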
Details: S. cerevisiae rad50 strain growth inhibition; at 50.0 µM; hits give high values
Summary of the method: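 Cells are treated with compound, grown, and their growth is then scored against vehicle-only cultures of the same repair-deficient yeast strain.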
For `S=C1SC(=Nc2ccccc2)C(=Nc2ccccc2)N1c1ccccc1`, the growth inhibition was -21.1% (inactive). With `COc1ccc(NC(=O)C(=O)Cc2ccc([N+](=O)[O-])c([N+](=O)[O-])c2CC(=O)C(=O)Nc2ccc(OC)cc2OC)c(OC)c1` the growth inhibition was 0.35% (inactive). With `CCO/C(Cc1ccc(Cl)cc1)=N/NC(N)=S` the growth inhibition was 39.6% (inactive). In the case of `O=c1[nH]c(-c2ccccc2)c(-c2ccccc2)nc1Cl`, the growth inhibition is reported as 6.35% (inactive). For `OC(c1ccccc1)(c1c2ccccc2cc2ccccc12)C1CCC1` (stereo not given), the growth inhibition was 16.8% (inactive). With `CNCCC(=O)c1ccccc1` the growth inhibition was -20.9% (inactive). In the case of `NC(=O)c1nnc2c(F)cccc2c1N`, the growth inhibition is reported as -39.2% (inactive). With `CCc1nnc(N)o1` the growth inhibition was -14.8% (inactive). In the case of `CC(C)CNC(=O)Nc1ccccc1C(F)(F)F`, the growth inhibition is reported as -6.5% (inactive). With `O=[N+]([O-])c1cccc(/C=N\O)c1` the growth inhibition was -17.8% (inactive). With `CCOC(=O)CNC(=O)C(Cc1cnc[nH]1)NC(=O)OCc1ccccc1` (stereo not given) the growth inhibition was -1.9% (inactive). For `Cc1cccnc1C`, the growth inhibition was 16.9% (inactive). With `CCOC(=O)C(Cc1ccc(OCc2ccccc2)c(OCc2ccccc2)c1)(NC=O)C(=O)OCC` the growth inhibition was 36.6% (inactive). In the case of `CC1(c2ccc(C(O)c3ccccc3)s2)OCCO1` (stereo not given), the growth inhibition is reported as 1.8% (inactive). For `CCOC(=O)c1ccc(NC(=O)c2ccc(Cl)cc2Cl)cc1`, the growth inhibition was -7.7% (inactive). In the case of `CCN(CC)CCC1CC/C(=C\c2ccc(OC)cc2)C1=O` (stereo not given), the growth inhibition is reported as 18.3% (inactive). In the case of `O=C(N/N=C\c1cccnc1)Nc1ccc(N=Nc2ccccc2)cc1`, the growth inhibition is reported as 12% (inactive). With `CCCCCC(=O)Nc1cc(N)cc(C(=O)O)c1` the growth inhibition was 4.25% (inactive). For `COc1ccc(/C=C2\CCC(CCN(C)C)(C3=CCCC3)C2=O)cc1` (stereo not given), the growth inhibition was 2.1% (inactive). With `COC(=O)c1cc(OC)c2cccnc2c1Nc1ccccc1` the growth inhibition was -7.75% (inactive). With `N#CCC(=O)N1CCCC1` the growth inhibition was -23.1% (inactive). For `CC1(C2(C)Nc3ccccc3O2)Nc2ccccc2O1` (stereo not given), the growth inhibition was 10.2% (inactive). With `S=c1ncnc2cc3[nH][nH]cc3cc12` the growth inhibition was 1.95% (inactive). With `CCOc1cc2c(cc1C(C)c1ccc(OCc3ccccc3)c(OC)c1)OCO2` (stereo not given) the growth inhibition was 18.8% (inactive). For `CC1=C(C(=O)Nc2ccc([N+](=O)[O-])cc2)C(c2ccco2)C(C(=O)Nc2ccc([N+](=O)[O-])cc2)=C(C)N1`, the growth inhibition was 30.2% (inactive).

Experiment: NCI Yeast Anticancer Drug Screen. Data for the mec2-1 strain (AID 157)
Details: S. cerevisiae mec2-1 strain, at 50.0 µM, hits give high values
Summary of the method: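 Using mec2-1 yeast: add compound, measure growth, express inhibition versus vehicle-treated cultures.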
In the case of `CCC1SCC(C)(C)NC1=O` (stereo not given), the growth inhibition is reported as 13.4% (inactive). For `CCOc1ccccc1NC(=O)C(=O)c1c(O)c2ccc(O)cc2oc1=O`, the growth inhibition was 9.55% (inactive). For `CC[N+](C)(C)c1ccc(/C=C(/C#N)C(=O)OC)cc1`, the growth inhibition was 9.8% (inactive). With `Cc1c(O)c2ccc3ccccc3c2oc1=O` the growth inhibition was 5.75% (inactive). In the case of `CCOC(=O)CCCOc1ccccc1`, the growth inhibition is reported as -2.95% (inactive). In the case of `CSc1ncc(C#N)c2nc(-c3ccccc3)nn12`, the growth inhibition is reported as 13.9% (inactive). In the case of `CCOc1ccc2nc(NC(=O)C(=O)C(C(=O)c3ccccc3-c3ccccc3)C3OC(=O)c4ccccc43)sc2c1` (stereo not given), the growth inhibition is reported as 23.9% (inactive). With `CC12CC(=O)NC(=O)N1CCS2` (stereo not given) the growth inhibition was 5.6% (inactive). In the case of `CCOC(=O)C(=O)/C(=C/N1CCNC1=S)C(=O)OCC`, the growth inhibition is reported as -9.05% (inactive). For `CC1(C)OC2C(C3N(c4ccccc4)CCN3c3ccccc3)OC(n3ccc(=O)[nH]c3=O)C2O1` (stereo not given), the growth inhibition was -5.85% (inactive). In the case of `C=CCC1OC(=O)CCNC(=O)C(C)N(C)C(=O)C(C(C)C)N(C)C(=O)C(C(C)CC)NC(=O)C2CCCN2C1=O` (stereo not given) (cyclo([X8]PI[NMeV][NMeA][βAla]); configuration not given here), the growth inhibition is reported as 10.1% (inactive). With `CC1N(/N=C/c2ccccc2)C(c2ccccc2)C(c2ccccc2)N1/N=C/c1ccccc1` (stereo not given) the growth inhibition was 15% (inactive). For `ClCCOCc1ccc(Cl)cc1Cl`, the growth inhibition was 8.9% (inactive). In the case of `CCOC(=O)OC1CC2CC(OC(=O)OCC)c3cccc(Br)c3C2c2ccccc21` (stereo not given), the growth inhibition is reported as 12.9% (inactive). In the case of `Cc1ccc(C)c2c(CC(=O)O)c[nH]c12`, the growth inhibition is reported as -11.2% (inactive). For `S=C1SC(=Nc2ccccc2)C(=Nc2ccccc2)N1c1ccccc1`, the growth inhibition was -15.9% (inactive). For `COc1ccc(NC(=O)C(=O)Cc2ccc([N+](=O)[O-])c([N+](=O)[O-])c2CC(=O)C(=O)Nc2ccc(OC)cc2OC)c(OC)c1`, the growth inhibition was -36.1% (inactive). For `CCO/C(Cc1ccc(Cl)cc1)=N/NC(N)=S`, the growth inhibition was 2% (inactive). In the case of `O=c1[nH]c(-c2ccccc2)c(-c2ccccc2)nc1Cl`, the growth inhibition is reported as 1.8% (inactive). With `OC(c1ccccc1)(c1c2ccccc2cc2ccccc12)C1CCC1` (stereo not given) the growth inhibition was 20.1% (inactive). With `CNCCC(=O)c1ccccc1` the growth inhibition was -14.3% (inactive). In the case of `NC(=O)c1nnc2c(F)cccc2c1N`, the growth inhibition is reported as -29.4% (inactive). For `CCc1nnc(N)o1`, the growth inhibition was 1.9% (inactive). For `CC(C)CNC(=O)Nc1ccccc1C(F)(F)F`, the growth inhibition was -8.4% (inactive). With `O=[N+]([O-])c1cccc(/C=N\O)c1` the growth inhibition was -8.45% (inactive). For `CCOC(=O)CNC(=O)C(Cc1cnc[nH]1)NC(=O)OCc1ccccc1` (stereo not given), the growth inhibition was -13.6% (inactive). For `Cc1cccnc1C`, the growth inhibition was -7.25% (inactive). In the case of `CCOC(=O)C(Cc1ccc(OCc2ccccc2)c(OCc2ccccc2)c1)(NC=O)C(=O)OCC`, the growth inhibition is reported as -1.6% (inactive). With `CC1(c2ccc(C(O)c3ccccc3)s2)OCCO1` (stereo not given) the growth inhibition was 7.3% (inactive). For `CCOC(=O)c1ccc(NC(=O)c2ccc(Cl)cc2Cl)cc1`, the growth inhibition was 18.6% (inactive). With `CCN(CC)CCC1CC/C(=C\c2ccc(OC)cc2)C1=O` (stereo not given) the growth inhibition was -4.35% (inactive). For `O=C(N/N=C\c1cccnc1)Nc1ccc(N=Nc2ccccc2)cc1`, the growth inhibition was 12.5% (inactive). For `CCCCCC(=O)Nc1cc(N)cc(C(=O)O)c1`, the growth inhibition was 9.25% (inactive). With `COc1ccc(/C=C2\CCC(CCN(C)C)(C3=CCCC3)C2=O)cc1` (stereo not given) the growth inhibition was -6.6% (inactive). In the case of `COC(=O)c1cc(OC)c2cccnc2c1Nc1ccccc1`, the growth inhibition is reported as 12.2% (inactive). For `N#CCC(=O)N1CCCC1`, the growth inhibition was -32.3% (inactive). For `CC1(C2(C)Nc3ccccc3O2)Nc2ccccc2O1` (stereo not given), the growth inhibition was 8.35% (inactive). For `S=c1ncnc2cc3[nH][nH]cc3cc12`, the growth inhibition was 2.5% (inactive). For `CCOc1cc2c(cc1C(C)c1ccc(OCc3ccccc3)c(OC)c1)OCO2` (stereo not given), the growth inhibition was -6.7% (inactive). In the case of `CC1=C(C(=O)Nc2ccc([N+](=O)[O-])cc2)C(c2ccco2)C(C(=O)Nc2ccc([N+](=O)[O-])cc2)=C(C)N1`, the growth inhibition is reported as 35.5% (inactive).

— PubChem BioAssay (NCI)
